{"source": "PubChem BioAssay", "key": {"[1]": {"assay": "binders of probe aFSTL3 on microarray, primary screen, stem cell growth factor project, biochemical, small-molecule microarray, fluorescence 635/667 (AID 1064);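 also: measures binding of the biotinylated anti-FSTL3 antibody to printed compounds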", "settings": "higher = more signal"}, "[2]": {"assay": "binders from COS7 lysate, DM2A8 probe, primary screen, torsin A project, cell lysate, small-molecule microarray, fluorescence 635/667 (AID 1065)", "settings": "higher = more signal, COS7 lysate expressing mutant human TOR1A"}, "[3]": {"assay": "binders of probe aFGF2 on microarray, primary screen, stem cell growth factor project, biochemical, small-molecule microarray, fluorescence 635/667 (AID 1067);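 also: measures binding of biotinylated aFGF2 protein to printed compounds on slides; z-score merges feature fluorescence and signal-to-noise across triplicate slides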", "settings": "higher = more signal"}, "[4]": {"assay": "binders of probe aFGF10 on microarray, primary screen, stem cell growth factor project, biochemical, small-molecule microarray, fluorescence 635/667 (AID 1071);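 also: score merges 667 nm spot intensity and signal to noise from triplicate slides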", "settings": "higher = more signal"}, "[5]": {"target": "Neurogenic locus notch homolog protein 2 (Homo sapiens) (UniProt Q04721)", "assay": "Notch2 binders on small-molecule microarrays, primary screen, biochemical, small-molecule microarray, 635 nm fluorescence, stem cell growth factors (AID 1073)", "settings": "Notch2 binding, higher = more signal"}, "[6]": {"target": "Pro-neuregulin-1, membrane-bound isoform (Homo sapiens) (UniProt Q02297)", "sequence (Q02297 whole entry, looked up, canonical isoform)": "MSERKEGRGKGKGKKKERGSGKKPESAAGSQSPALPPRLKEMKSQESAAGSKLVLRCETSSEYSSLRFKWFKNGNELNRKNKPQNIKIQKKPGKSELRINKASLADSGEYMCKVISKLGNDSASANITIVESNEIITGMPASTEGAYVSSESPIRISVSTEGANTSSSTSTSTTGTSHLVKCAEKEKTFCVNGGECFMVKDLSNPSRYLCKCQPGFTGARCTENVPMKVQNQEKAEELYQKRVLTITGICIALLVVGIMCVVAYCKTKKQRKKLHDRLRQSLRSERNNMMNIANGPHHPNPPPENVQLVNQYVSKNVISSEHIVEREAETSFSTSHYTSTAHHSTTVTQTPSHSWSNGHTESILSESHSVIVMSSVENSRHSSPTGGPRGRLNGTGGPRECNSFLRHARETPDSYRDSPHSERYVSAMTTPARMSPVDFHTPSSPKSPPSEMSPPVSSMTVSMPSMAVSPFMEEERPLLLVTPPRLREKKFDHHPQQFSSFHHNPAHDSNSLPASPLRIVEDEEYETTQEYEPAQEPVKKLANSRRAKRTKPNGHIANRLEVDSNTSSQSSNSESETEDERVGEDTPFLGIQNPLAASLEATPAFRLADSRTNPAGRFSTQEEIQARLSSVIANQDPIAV", "assay": "NRG1 binders on small-molecule microarrays, primary screen, psychiatric disease protein project, biochemical, small-molecule microarray, fluorescence 635/667 (AID 1075);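 also: score combines 667 nm spot fluorescence with signal to noise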", "settings": "NRG1 binding, 635 nm fluorescence, higher = more signal"}, "[7]": {"tested_on": "Neuregulin-1 EGF-like domain", "assay": "binders of neuregulin-1 EGF-like domain, primary screen, biochemical, small-molecule microarray, 635 nm fluorescence (AID 1081);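 also: binding of the protein to compounds printed on small-molecule microarray slides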", "settings": "small-molecule microarray binding, higher = more signal"}, "[8]": {"assay": "FRG1 promoter luciferase signal modulators, primary screen, FRG1 inhibition for FSHD, cell-based, C2C12 myotubes, firefly/Renilla luciferase, luminescence (AID 1084)", "settings": "higher = more signal, called active from +8 up or from −8 down"}, "[9]": {"assay": "binders of probe aFST on microarray, primary screen, stem cell growth factor project, biochemical, small-molecule microarray, fluorescence 635/667 (AID 1086);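 also: score merges 667 nm fluorescence with signal-to-noise of each printed compound spot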", "settings": "higher = more signal"}, "[10]": {"assay": "binders of probe aHhip on microarray, primary screen, stem cell growth factor project, biochemical, small-molecule microarray, fluorescence 635/667 (AID 1087);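 also: score merges spot fluorescence at 667nm with spot signal to noise ratio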", "settings": "higher = more signal"}, "[11]": {"tested_on": "PRMT1 (protein arginine N-methyltransferase 1)", "assay": "PRMT1 binders on small-molecule microarrays, primary screen, biochemical, small-molecule microarray, 635 nm fluorescence (AID 1088);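 also: binding of Prmt1 protein to compounds spotted on small-molecule microarray slides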", "settings": "small-molecule microarray binding, higher = more signal"}, "[12]": {"assay": "yeast growth modulation, basal conditions, primary screen, YJM789 clinical isolate, OD600, 24 h (AID 1089);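 also: growth of clinical yeast isolate S. cerevisiae YJM 789 seeded 1000 cells per well; test concentration not given here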", "settings": "S. cerevisiae YJM789 growth, higher = more signal, called active from +8 up or from −8 down"}, "[13]": {"assay": "fission yeast growth modulation, primary screen, strain 972, OD600, 24 h, no modulator (AID 1090);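 also: basal condition with compound alone and no growth modifier present; test concentration not given here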", "settings": "S. pombe 972 growth, higher = more signal, called active from +8 up or from −8 down"}, "[14]": {"assay": "S. cerevisiae growth modulation with rapamycin, primary screen, strain BY4716, OD600, 96 h (AID 1091); also: test concentration not given here", "settings": "higher = more signal, called active from +8 up or from −8 down"}, "[15]": {"target": "Torsin-1A-interacting protein 2 (Homo sapiens) (UniProt Q8NFQ8)", "sequence (Q8NFQ8 whole entry, looked up)": "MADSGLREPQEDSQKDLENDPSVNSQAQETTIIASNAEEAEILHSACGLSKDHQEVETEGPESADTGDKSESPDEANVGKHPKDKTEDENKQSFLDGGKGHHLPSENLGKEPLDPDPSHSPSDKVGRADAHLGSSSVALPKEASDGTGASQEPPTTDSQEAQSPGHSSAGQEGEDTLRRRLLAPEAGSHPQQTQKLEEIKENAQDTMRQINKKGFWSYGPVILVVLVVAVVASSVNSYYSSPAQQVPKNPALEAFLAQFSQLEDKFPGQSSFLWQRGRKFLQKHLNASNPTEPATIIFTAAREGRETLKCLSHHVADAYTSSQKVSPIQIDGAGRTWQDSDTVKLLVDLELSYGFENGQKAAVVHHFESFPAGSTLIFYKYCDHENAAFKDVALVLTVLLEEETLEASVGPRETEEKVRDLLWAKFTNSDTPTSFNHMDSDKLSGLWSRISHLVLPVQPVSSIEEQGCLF", "assay": "LULL1 binders on small-molecule microarray, primary screen, cell lysate, human LULL1 lysate, 635/667 nm fluorescence (AID 1092);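 also: score merges per-feature 667 nm fluorescence with signal-to-noise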", "settings": "hLULL1 lysate binding, 635 nm fluorescence, higher = more signal"}, "[16]": {"assay": "E. coli growth modulation, two-sided OD650, primary screen, E. coli filamentation project, strain DRC41, 24 h (AID 1093);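 also: MC1000 strain lacking acrAB efflux and sulA so SOS filamentation is blocked; test concentration not given here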", "settings": "OD650, 24 h, higher = more signal, called active from +8 up or from −8 down"}, "[17]": {"assay": "small-molecule microarray binders of probe aLefty2, primary screen, biochemical, biotinylated probe, 635/667 nm fluorescence (AID 1094);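 also: score merges spot fluorescence near 667 nm with spot signal-to-noise ratio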", "settings": "higher = more signal"}, "[18]": {"tested_on": "Noggin (protein binding on small-molecule microarray)", "assay": "Noggin binders on small-molecule microarray, primary screen, biochemical, 635/667 nm fluorescence (AID 1095);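 also: score merges 667 nm feature fluorescence with signal to noise over triplicate slides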", "settings": "635 nm fluorescence, higher = more signal"}, "[19]": {"target": "Neurogenic locus notch homolog protein 3 (Homo sapiens) (UniProt Q9UM47)", "sequence (Q9UM47 whole entry, looked up)": "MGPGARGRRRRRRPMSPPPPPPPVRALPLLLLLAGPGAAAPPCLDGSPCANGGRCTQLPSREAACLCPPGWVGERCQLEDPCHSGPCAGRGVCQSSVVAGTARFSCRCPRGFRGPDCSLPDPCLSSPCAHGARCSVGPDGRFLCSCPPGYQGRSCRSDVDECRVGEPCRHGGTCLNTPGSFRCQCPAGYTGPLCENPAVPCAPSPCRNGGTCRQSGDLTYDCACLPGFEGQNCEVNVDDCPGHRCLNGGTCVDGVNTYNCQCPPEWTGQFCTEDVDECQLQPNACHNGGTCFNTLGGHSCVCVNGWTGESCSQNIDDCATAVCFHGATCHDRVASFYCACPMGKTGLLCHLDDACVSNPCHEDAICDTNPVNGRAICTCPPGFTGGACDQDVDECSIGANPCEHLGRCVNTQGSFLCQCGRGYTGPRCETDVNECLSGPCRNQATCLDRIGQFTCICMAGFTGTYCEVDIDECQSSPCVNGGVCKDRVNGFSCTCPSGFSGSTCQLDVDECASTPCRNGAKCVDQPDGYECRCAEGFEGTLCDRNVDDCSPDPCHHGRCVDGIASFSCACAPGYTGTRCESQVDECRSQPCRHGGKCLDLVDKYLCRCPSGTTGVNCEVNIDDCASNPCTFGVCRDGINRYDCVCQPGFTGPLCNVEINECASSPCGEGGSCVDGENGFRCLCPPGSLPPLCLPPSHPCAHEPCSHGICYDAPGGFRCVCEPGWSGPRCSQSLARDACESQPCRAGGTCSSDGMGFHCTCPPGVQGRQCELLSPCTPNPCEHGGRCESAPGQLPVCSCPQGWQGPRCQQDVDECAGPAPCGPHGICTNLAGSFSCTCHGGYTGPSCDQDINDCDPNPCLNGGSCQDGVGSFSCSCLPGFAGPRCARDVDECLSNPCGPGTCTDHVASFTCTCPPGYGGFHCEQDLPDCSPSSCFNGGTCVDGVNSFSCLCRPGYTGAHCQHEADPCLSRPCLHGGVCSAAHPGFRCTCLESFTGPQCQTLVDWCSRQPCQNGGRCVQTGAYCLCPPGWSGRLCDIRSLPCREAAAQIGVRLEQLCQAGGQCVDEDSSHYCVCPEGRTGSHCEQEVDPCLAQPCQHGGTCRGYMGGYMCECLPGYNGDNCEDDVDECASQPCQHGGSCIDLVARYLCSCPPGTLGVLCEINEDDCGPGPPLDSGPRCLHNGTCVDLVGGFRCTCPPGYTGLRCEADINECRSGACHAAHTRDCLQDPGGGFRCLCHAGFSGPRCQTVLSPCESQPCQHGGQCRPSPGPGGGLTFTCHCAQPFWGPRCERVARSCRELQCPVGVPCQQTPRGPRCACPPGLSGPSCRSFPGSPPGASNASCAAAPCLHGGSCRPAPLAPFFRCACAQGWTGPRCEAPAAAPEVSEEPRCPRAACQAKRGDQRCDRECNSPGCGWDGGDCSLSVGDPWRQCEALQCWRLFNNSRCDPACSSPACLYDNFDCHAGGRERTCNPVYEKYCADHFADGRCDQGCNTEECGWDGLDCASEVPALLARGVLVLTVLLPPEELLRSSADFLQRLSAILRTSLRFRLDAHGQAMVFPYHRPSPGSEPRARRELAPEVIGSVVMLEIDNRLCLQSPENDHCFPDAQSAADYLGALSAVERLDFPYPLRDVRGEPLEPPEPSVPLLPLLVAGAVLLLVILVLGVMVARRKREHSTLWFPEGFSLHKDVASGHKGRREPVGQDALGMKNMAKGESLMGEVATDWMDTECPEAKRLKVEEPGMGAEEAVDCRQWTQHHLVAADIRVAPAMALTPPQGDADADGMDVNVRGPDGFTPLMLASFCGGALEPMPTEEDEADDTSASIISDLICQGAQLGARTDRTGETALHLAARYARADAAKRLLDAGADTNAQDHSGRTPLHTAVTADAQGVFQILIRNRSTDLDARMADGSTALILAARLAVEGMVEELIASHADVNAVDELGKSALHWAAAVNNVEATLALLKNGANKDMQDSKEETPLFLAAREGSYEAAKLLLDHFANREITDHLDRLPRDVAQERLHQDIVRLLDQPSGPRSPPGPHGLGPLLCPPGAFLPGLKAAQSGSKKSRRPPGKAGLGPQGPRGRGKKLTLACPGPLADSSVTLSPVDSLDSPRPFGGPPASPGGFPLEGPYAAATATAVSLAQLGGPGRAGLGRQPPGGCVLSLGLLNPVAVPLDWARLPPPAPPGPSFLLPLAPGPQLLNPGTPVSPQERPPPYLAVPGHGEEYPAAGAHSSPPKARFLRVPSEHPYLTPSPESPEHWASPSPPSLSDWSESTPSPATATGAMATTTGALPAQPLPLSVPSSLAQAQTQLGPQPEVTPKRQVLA", "assay": "NOTCH3 binders on small-molecule microarray, primary screen, biochemical, 635/667 nm fluorescence (AID 1096)", "settings": "NOTCH3 binding, 635 nm fluorescence, higher = more signal"}, "[20]": {"assay": "small-molecule microarray binders of probe aEGFR, primary screen, biochemical, biotinylated probe, 635/667 nm fluorescence (AID 1097);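 also: probe is a biotinylated anti-EGFR antibody binding compounds printed on slides; score combines fluorescence near 667 nm and signal to noise of each spot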", "settings": "higher = more signal"}}, "note": "Activity calls are given as the source filed them.", "data": [{"smiles": "CCCC[C@@H]1C[C@H]1[C@@H](NC(=O)c1ccccc1)c1ccccc1C(F)(F)F", "values": [{"measurement": "composite z-score", "setting": "[1]", "result": 0.135}, {"measurement": "composite z-score", "setting": "[2]", "result": 0.281}, {"measurement": "composite z-score", "setting": "[3]", "result": 0.149}, {"measurement": "composite z-score", "setting": "[4]", "result": 0.189}, {"measurement": "composite z-score", "setting": "[5]", "result": 1.13}, {"measurement": "composite z-score", "setting": "[6]", "result": 1.97}, {"measurement": "composite z-score", "setting": "[7]", "result": 0.828}, {"measurement": "z-score", "setting": "[8]", "result": "0.822 (inactive)"}, {"measurement": "composite z-score", "setting": "[9]", "result": 0.819}, {"measurement": "composite z-score", "setting": "[10]", "result": -0.189}, {"measurement": "composite z-score", "setting": "[11]", "result": 1.03}, {"measurement": "z-score", "setting": "[12]", "result": "0.261 (inactive)"}, {"measurement": "z-score", "setting": "[13]", "result": "0.367 (inactive)"}, {"measurement": "z-score", "setting": "[14]", "result": "0.0237 (inactive)"}, {"measurement": "composite z-score", "setting": "[15]", "result": 3.38}, {"measurement": "z-score", "setting": "[16]", "result": "0.151 (inactive)"}, {"measurement": "composite z-score", "setting": "[17]", "result": 0.198}, {"measurement": "composite z-score", "setting": "[18]", "result": 0.0984}, {"measurement": "composite z-score", "setting": "[19]", "result": 0.961}, {"measurement": "composite z-score", "setting": "[20]", "result": -0.123}]}, {"smiles": "COc1cc([C@@H]2N[C@H](C(=O)O)Cc3c2[nH]c2ccccc32)cc(OC)c1OC", "values": [{"measurement": "composite z-score", "setting": "[1]", "result": -0.534}, {"measurement": "composite z-score", "setting": "[2]", "result": 0.55}, {"measurement": "composite z-score", "setting": "[3]", "result": -0.0806}, {"measurement": "composite z-score", "setting": "[4]", "result": 0.28}, {"measurement": "composite z-score", "setting": "[5]", "result": 0.507}, {"measurement": "composite z-score", "setting": "[6]", "result": 0.0318}, {"measurement": "composite z-score", "setting": "[7]", "result": -0.205}, {"measurement": "z-score", "setting": "[8]", "result": "-0.643 (inactive)"}, {"measurement": "composite z-score", "setting": "[9]", "result": -0.134}, {"measurement": "composite z-score", "setting": "[10]", "result": 0.338}, {"measurement": "composite z-score", "setting": "[11]", "result": -0.504}, {"measurement": "z-score", "setting": "[12]", "result": "-0.258 (inactive)"}, {"measurement": "z-score", "setting": "[13]", "result": "-0.581 (inactive)"}, {"measurement": "z-score", "setting": "[14]", "result": "-0.611 (inactive)"}, {"measurement": "composite z-score", "setting": "[15]", "result": 0.235}, {"measurement": "z-score", "setting": "[16]", "result": "0.233 (inactive)"}, {"measurement": "composite z-score", "setting": "[17]", "result": -0.123}, {"measurement": "composite z-score", "setting": "[18]", "result": 0.367}, {"measurement": "composite z-score", "setting": "[19]", "result": 0.475}, {"measurement": "composite z-score", "setting": "[20]", "result": -0.0069}]}, {"smiles": "[N-]=[N+]=NCc1ccccc1[C@H]1OC(c2ccc(OCCCO)cc2)=N[C@@]1(Cc1ccccc1N=[N+]=[N-])C(=O)NCc1ccccc1", "values": [{"measurement": "composite z-score", "setting": "[1]", "result": 0.817}, {"measurement": "composite z-score", "setting": "[2]", "result": 0.155}, {"measurement": "composite z-score", "setting": "[3]", "result": 0.0308}, {"measurement": "composite z-score", "setting": "[4]", "result": 0.622}, {"measurement": "composite z-score", "setting": "[5]", "result": 1.28}, {"measurement": "composite z-score", "setting": "[6]", "result": 0.408}, {"measurement": "composite z-score", "setting": "[7]", "result": 0.807}, {"measurement": "z-score", "setting": "[8]", "result": "-1.35 (inactive)"}, {"measurement": "composite z-score", "setting": "[9]", "result": 0.939}, {"measurement": "composite z-score", "setting": "[10]", "result": 0.0595}, {"measurement": "composite z-score", "setting": "[11]", "result": 1.4}, {"measurement": "z-score", "setting": "[12]", "result": "0.0182 (inactive)"}, {"measurement": "z-score", "setting": "[13]", "result": "1.98 (inactive)"}, {"measurement": "z-score", "setting": "[14]", "result": "11.8 (active)"}, {"measurement": "composite z-score", "setting": "[15]", "result": 2.69}, {"measurement": "z-score", "setting": "[16]", "result": "0.0275 (inactive)"}, {"measurement": "composite z-score", "setting": "[17]", "result": 0.232}, {"measurement": "composite z-score", "setting": "[18]", "result": 0.159}, {"measurement": "composite z-score", "setting": "[19]", "result": 0.867}, {"measurement": "composite z-score", "setting": "[20]", "result": 0.223}]}, {"smiles": "CC[C@H]1C2=C3C(CC[C@H]4C(OC)OC[C@](C)([C@@H]34)N(C(=O)OC(C)(C)C)C2)C(CO)C1CO", "note": "(stereo not given in full)", "values": [{"measurement": "composite z-score", "setting": "[1]", "result": 1.21}, {"measurement": "composite z-score", "setting": "[2]", "result": 0.896}, {"measurement": "composite z-score", "setting": "[3]", "result": 0.181}, {"measurement": "composite z-score", "setting": "[4]", "result": 0.366}, {"measurement": "composite z-score", "setting": "[5]", "result": 1.65}, {"measurement": "composite z-score", "setting": "[6]", "result": 1.32}, {"measurement": "composite z-score", "setting": "[7]", "result": 1.13}, {"measurement": "z-score", "setting": "[8]", "result": "-0.342 (inactive)"}, {"measurement": "composite z-score", "setting": "[9]", "result": 1.87}, {"measurement": "composite z-score", "setting": "[10]", "result": 0.0053}, {"measurement": "composite z-score", "setting": "[11]", "result": 1.4}, {"measurement": "z-score", "setting": "[12]", "result": "-1.22 (inactive)"}, {"measurement": "z-score", "setting": "[13]", "result": "1.21 (inactive)"}, {"measurement": "z-score", "setting": "[14]", "result": "-0.565 (inactive)"}, {"measurement": "composite z-score", "setting": "[15]", "result": 3.35}, {"measurement": "z-score", "setting": "[16]", "result": "-0.468 (inactive)"}, {"measurement": "composite z-score", "setting": "[17]", "result": 0.762}, {"measurement": "composite z-score", "setting": "[18]", "result": 0.0676}, {"measurement": "composite z-score", "setting": "[19]", "result": 1.11}, {"measurement": "composite z-score", "setting": "[20]", "result": 0.477}]}, {"smiles": "Cc1ccc(S[C@]2(C(=O)NCCCN(C)C)CC(=O)N(C3CCCCC3)[C@@H]2c2ccc(CO)cc2I)cc1", "values": [{"measurement": "composite z-score", "setting": "[1]", "result": 1.93}, {"measurement": "composite z-score", "setting": "[2]", "result": -0.697}, {"measurement": "composite z-score", "setting": "[3]", "result": -0.113}, {"measurement": "composite z-score", "setting": "[4]", "result": -0.546}, {"measurement": "composite z-score", "setting": "[5]", "result": -0.197}, {"measurement": "composite z-score", "setting": "[6]", "result": 0.266}, {"measurement": "composite z-score", "setting": "[7]", "result": 0.942}, {"measurement": "z-score", "setting": "[8]", "result": "-1.31 (inactive)"}, {"measurement": "composite z-score", "setting": "[9]", "result": 0.235}, {"measurement": "composite z-score", "setting": "[10]", "result": -0.0645}, {"measurement": "composite z-score", "setting": "[11]", "result": -0.167}, {"measurement": "z-score", "setting": "[12]", "result": "0.782 (inactive)"}, {"measurement": "z-score", "setting": "[13]", "result": "-8.01 (active)"}, {"measurement": "z-score", "setting": "[14]", "result": "-0.417 (inactive)"}, {"measurement": "composite z-score", "setting": "[15]", "result": 1.81}, {"measurement": "z-score", "setting": "[16]", "result": "-0.455 (inactive)"}, {"measurement": "composite z-score", "setting": "[17]", "result": 0.213}, {"measurement": "composite z-score", "setting": "[18]", "result": -0.553}, {"measurement": "composite z-score", "setting": "[19]", "result": -0.742}, {"measurement": "composite z-score", "setting": "[20]", "result": -0.257}]}]}
